This is part of a sample that, as a whole, favours compounds with a hit. Of some 79,000 tested, about 15% had one in any assay. Activity calls are given as the source filed them. Cut-off read from the data, not from the text of the source: active = growth inhibition above about 70%; inactive = the rest.
Assays:
[1] = NCI Yeast Anticancer Drug Screen. Data for the rad52 strain (AID 147);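 note: 0% = growth of vehicle-treated control cultures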; conditions: S. cerevisiae rad52 mutant growth inhibition, stronger effect = higher value
How it was run: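 Yeast strain carrying a DNA damage repair alteration was exposed to test compounds. Growth inhibition was measured relative to vehicle-treated controls.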

[2] = NCI Yeast Anticancer Drug Screen. Data for the wt1 strain (AID 149);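 note: 0% = growth of vehicle-treated wt1 cultures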; conditions: S. cerevisiae wt1 strain (SPY 50644) growth inhibition, stronger effect = higher value
How it was run: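 Growth inhibition read against vehicle controls after compound exposure of the wt1 yeast strain.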

[3] = NCI Yeast Anticancer Drug Screen. Data for the mgt1 strain (AID 153); conditions: S. cerevisiae mgt1 mutant growth inhibition, stronger effect = higher value
How it was run: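 Yeast mgt1 strain (DNA repair/cell-cycle alteration panel) exposed to compounds; growth inhibition measured relative to vehicle-treated controls.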

[4] = NCI Yeast Anticancer Drug Screen. Data for the rad50 strain (AID 155);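 note: 0% = growth of vehicle-only cultures of the same strain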; conditions: S. cerevisiae rad50 strain growth inhibition, stronger effect = higher value
How it was run: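 Readout: growth inhibition relative to vehicle-treated cultures. Compound exposure was carried out in a genetically defined yeast strain deficient in DNA damage repair.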

[5] = NCI Yeast Anticancer Drug Screen. Data for the mec2-1 strain (AID 157); conditions: S. cerevisiae mec2-1 strain, stronger effect = higher value
How it was run: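 mec2-1 yeast strain, carrying an alteration in DNA damage repair or cell cycle control, was exposed to compounds; growth inhibition was measured relative to vehicle-treated controls.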

[6] = NCI Yeast Anticancer Drug Screen. Data for the rad14 strain (AID 159);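 note: 0% = growth of vehicle-treated control cultures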; conditions: S. cerevisiae rad14 strain growth inhibition, stronger effect = higher value
How it was run: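 Growth inhibition vs vehicle controls; genetically altered yeast strain (DNA damage repair defect) treated with test compounds.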

[7] = NCI Yeast Anticancer Drug Screen. Data for the sgs1 mgt1 strain (AID 161);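 note: 0% = growth of cultures given vehicle only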; conditions: S. cerevisiae sgs1 mgt1 strain, stronger effect = higher value
How it was run: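 Yeast cells carrying a defined DNA-repair defect were exposed to test compounds. Growth inhibition was measured relative to vehicle-treated controls.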

[8] = NCI Yeast Anticancer Drug Screen. Data for the CLN2oe strain (AID 163);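 note: 0% = growth of vehicle-only control cultures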; conditions: S. cerevisiae CLN2oe strain, stronger effect = higher value
How it was run: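 Yeast cells carrying a defined cell-cycle control alteration were exposed to test compounds. Growth inhibition was scored against vehicle-treated control cultures.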

[9] = NCI Yeast Anticancer Drug Screen. Data for the cln2 rad14 strain (AID 165);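 note: 0% = growth equal to vehicle treated cultures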; conditions: S. cerevisiae cln2 rad14 strain, stronger effect = higher value
How it was run: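 Yeast carrying cln2 and rad14 alterations (cell cycle control and DNA damage repair) were exposed to compounds. Growth inhibition was measured against vehicle-treated controls.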

[10] = NCI Yeast Anticancer Drug Screen. Data for the bub3 strain (AID 167); conditions: S. cerevisiae bub3 mutant strain, stronger effect = higher value
How it was run: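 Readout: yeast growth inhibition, expressed relative to vehicle-only wells. The test organism is a mutant strain from a panel with lesions in DNA repair or checkpoint genes.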

[11] = NCI Yeast Anticancer Drug Screen. Data for the wt2 strain (AID 169);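 note: 0% = growth of vehicle-treated yeast cultures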; conditions: S. cerevisiae wt2 strain growth inhibition, stronger effect = higher value
How it was run: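 Yeast cells were exposed to test compounds, and growth inhibition was measured relative to vehicle-treated controls.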

[12] = NCI Yeast Anticancer Drug Screen. Data for the mlh1 strain (AID 171);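 note: 0% = growth of vehicle-treated control cultures of the same strain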; conditions: S. cerevisiae mlh1 strain growth inhibition, stronger effect = higher value
How it was run: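 Yeast carrying a defined genetic alteration in DNA damage repair or cell cycle control were exposed to test compounds. Growth inhibition was measured relative to vehicle-treated controls.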

[13] = NCI Yeast Anticancer Drug Screen. Data for the sgs1 strain (AID 173);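 note: 0% = growth of vehicle-only control cultures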; conditions: S. cerevisiae sgs1 mutant, stronger effect = higher value
How it was run: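 Yeast mutant strains carrying defined defects in DNA damage repair or cell cycle control were exposed to test compounds. Growth inhibition was scored against vehicle-treated controls.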

[14] = NCI Yeast Anticancer Drug Screen. Data for the mlh1 rad18 strain (AID 175); conditions: S. cerevisiae mlh1 rad18 strain growth inhibition, stronger effect = higher value
How it was run: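 Growth inhibition of the yeast strain was measured after compound exposure and expressed relative to vehicle-treated controls. The strain carries defined defects in DNA damage repair.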

[15] = NCI Yeast Anticancer Drug Screen. Data for the rad18 strain (AID 177); conditions: S. cerevisiae rad18 mutant growth inhibition, stronger effect = higher value
How it was run: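 Yeast carrying a defined DNA damage repair alteration were exposed to compounds. Growth inhibition was expressed relative to vehicle-treated controls.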

[16] = at 5.0 µM (retest, dose inferred, filed as 0.5)
[17] = at 50.0 µM (retest, dose inferred, filed as 5.0)

Measured: growth inhibition

O=C(/C=C\c1cccc(C(F)(F)F)c1)c1ccccc1
active: [14]; [17] 78%
inactive: [1]; at 1.2 µM -3% | [1]; at 3.7 µM -2% | [1]; at 11.0 µM -1% | [1]; at 33.0 µM -3% | [1]; at 100.0 µM -3% | [2]; at 1.2 µM -1% | [2]; at 3.7 µM 2% | [2]; at 11.0 µM -1% | [2]; at 33.0 µM -3% | [2]; at 100.0 µM -5% | [3]; at 1.2 µM -3% | [3]; at 3.7 µM -1% | [3]; at 11.0 µM -3% | [3]; at 33.0 µM -2% | [3]; at 100.0 µM -4% | [4]; at 1.2 µM -3% | [4]; at 3.7 µM -3% | [4]; [16] -5% | [4]; at 11.0 µM -1% | [4]; at 33.0 µM -4% | [4]; [17] 40% | [4]; at 50.0 µM 20.3% | [4]; at 100.0 µM -1% | [5]; at 1.2 µM -4% | [5]; at 3.7 µM 0% | [5]; [16] -19% | [5]; at 11.0 µM 0% | [5]; at 33.0 µM 1% | [5]; [17] 3% | [5]; at 50.0 µM 20.1% | [5]; at 100.0 µM -5% | [6]; at 1.2 µM -2% | [6]; at 3.7 µM 1% | [6]; at 11.0 µM 2% | [6]; at 33.0 µM -2% | [6]; at 100.0 µM -3% | [7]; [16] 18% | [7]; [17] 59% | [7]; at 50.0 µM 36.4% | [8]; at 1.2 µM -2% | [8]; at 3.7 µM -11% | [8]; at 11.0 µM -5% | [8]; at 33.0 µM -5% | [8]; at 100.0 µM -10% | [9]; [16] 8% | [9]; [17] 10% | [9]; at 50.0 µM 1.55% | [10]; at 1.2 µM -2% | [10]; at 3.7 µM -6% | [10]; [16] 11% | [10]; at 11.0 µM -2% | [10]; at 33.0 µM -3% | [10]; [17] 49% | [10]; at 50.0 µM 26.1% | [10]; at 100.0 µM -9% | [11]; at 1.2 µM -2% | [11]; at 3.7 µM 0% | [11]; at 11.0 µM -2% | [11]; at 33.0 µM -2% | [11]; at 100.0 µM -4% | [12]; at 1.2 µM -2% | [12]; at 3.7 µM -2% | [12]; at 11.0 µM -2% | [12]; at 33.0 µM -3% | [12]; at 100.0 µM -1% | [13]; at 1.2 µM -2% | [13]; at 3.7 µM -3% | [13]; at 11.0 µM 1% | [13]; at 33.0 µM 0% | [13]; at 100.0 µM 3% | [14]; [16] 16% | [14]; at 50.0 µM 25.9% | [15]; at 1.2 µM 0% | [15]; at 3.7 µM 1% | [15]; at 11.0 µM 7% | [15]; at 33.0 µM 22% | [15]; at 100.0 µM 57%

Cc1c(-c2ccccn2)ccc2ccccc12
active: [3]; at 100.0 µM 88% | [4]; at 100.0 µM 73% | [7]; at 50.0 µM 80.8% | [10]; at 33.0 µM 70% | [10]; [17] 90% | [10]; at 50.0 µM 94.2% | [10]; at 100.0 µM 96% | [13]; at 100.0 µM 83%
inactive: [1]; at 1.2 µM -2% | [1]; at 3.7 µM -1% | [1]; at 11.0 µM 0% | [1]; at 33.0 µM 2% | [1]; at 100.0 µM 46% | [2]; at 1.2 µM -1% | [2]; at 3.7 µM 0% | [2]; at 11.0 µM -3% | [2]; at 33.0 µM -4% | [2]; at 100.0 µM 18% | [3]; at 1.2 µM 0% | [3]; at 3.7 µM -1% | [3]; at 11.0 µM -3% | [3]; at 33.0 µM 0% | [4]; at 1.2 µM 6% | [4]; at 3.7 µM 37% | [4]; [16] 1% | [4]; at 11.0 µM 44% | [4]; at 33.0 µM 15% | [4]; [17] 15% | [4]; at 50.0 µM 21.8% | [5]; at 1.2 µM -1% | [5]; at 3.7 µM 0% | [5]; [16] 1% | [5]; at 11.0 µM 1% | [5]; at 33.0 µM -1% | [5]; [17] 15% | [5]; at 50.0 µM 44.5% | [5]; at 100.0 µM 50% | [6]; at 1.2 µM 0% | [6]; at 3.7 µM 0% | [6]; at 11.0 µM 1% | [6]; at 33.0 µM 6% | [6]; at 100.0 µM 43% | [7]; [16] -2% | [7]; [17] 46% | [8]; at 1.2 µM -10% | [8]; at 3.7 µM -3% | [8]; at 11.0 µM -7% | [8]; at 33.0 µM -12% | [8]; at 100.0 µM -4% | [9]; [16] 1% | [9]; [17] 3% | [9]; at 50.0 µM 25.4% | [10]; at 1.2 µM 3% | [10]; at 3.7 µM 7% | [10]; [16] 18% | [10]; at 11.0 µM 24% | [11]; at 1.2 µM -2% | [11]; at 3.7 µM 7% | [11]; at 11.0 µM -4% | [11]; at 33.0 µM -3% | [11]; at 100.0 µM 43% | [12]; at 1.2 µM 0% | [12]; at 3.7 µM -1% | [12]; at 11.0 µM -76% | [12]; at 33.0 µM 0% | [12]; at 100.0 µM 39% | [13]; at 1.2 µM -2% | [13]; at 3.7 µM -1% | [13]; at 11.0 µM 1% | [13]; at 33.0 µM 24% | [14]; [16] -1% | [14]; [17] 20% | [14]; at 50.0 µM 59.8% | [15]; at 1.2 µM -1% | [15]; at 3.7 µM 2% | [15]; at 11.0 µM 6% | [15]; at 33.0 µM 13% | [15]; at 100.0 µM 67%

— PubChem BioAssay (NCI)
